Assay results from PubChem BioAssay (NCI).
Compounds without any hit were thinned out: in the full panel of roughly 79,000, 15% have a hit. The source made the active and inactive calls. Cut-off read from the data, not from the text of the source: active = growth inhibition above about 70%; inactive = the rest. Where a SMILES comes first, the peptide text is derived from it. [ ]: non-standard residue; d: D form. The star is where a group is joined. Phe(4-NO2) = N[CH](Cc1ccc([N+](=O)[O-])cc1)C(=O)O; Boc = CC(C)(C)OC(=O)*

Legend:
[1] = NCI Yeast Anticancer Drug Screen. Data for the rad50 strain (AID 155);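 note: 0% = growth of vehicle-only cultures of the same strain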; conditions: S. cerevisiae rad50 strain growth inhibition, hits give high values
How it was run: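 DNA repair mutant yeast, compound exposure, growth read-out; inhibition is taken relative to vehicle.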

[2] = NCI Yeast Anticancer Drug Screen. Data for the mec2-1 strain (AID 157); conditions: S. cerevisiae mec2-1 strain, hits give high values
How it was run: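 Mutant yeast (mec2-1) grown with compound; growth inhibition relative to vehicle control reported.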

[3] = NCI Yeast Anticancer Drug Screen. Data for the sgs1 mgt1 strain (AID 161);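 note: 0% = growth of cultures given vehicle only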; conditions: S. cerevisiae sgs1 mgt1 strain, hits give high values
How it was run: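 This yeast growth screen uses a strain with defined DNA-repair lesions; compound-treated growth is compared with vehicle-treated growth.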

[4] = NCI Yeast Anticancer Drug Screen. Data for the cln2 rad14 strain (AID 165);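 note: 0% = growth equal to vehicle treated cultures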; conditions: S. cerevisiae cln2 rad14 strain, hits give high values
How it was run: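 Readout is yeast growth inhibition versus vehicle-treated controls, using a strain with cln2 and rad14 alterations exposed to compound.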

[5] = NCI Yeast Anticancer Drug Screen. Data for the bub3 strain (AID 167); conditions: S. cerevisiae bub3 mutant strain, hits give high values
How it was run: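 In this screen, a yeast mutant lacking normal mitotic checkpoint function is challenged with compound. Relative growth versus vehicle gives the inhibition value.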

[6] = NCI Yeast Anticancer Drug Screen. Data for the mlh1 rad18 strain (AID 175); conditions: S. cerevisiae mlh1 rad18 strain growth inhibition, hits give high values
How it was run: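 Genetically defined yeast (DNA repair-deficient) exposed to compounds; growth inhibition determined relative to vehicle.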

[7] = at 5.0 µM (retest, dose inferred, filed as 0.5)
[8] = at 50.0 µM (retest, dose inferred, filed as 5.0)

Measured: growth inhibition

CCc1c(O)sc2c(c1=O)C(=NCC(C)C)CC(C)(C)N2
inactive: [1]; [7] -5% | [1]; [8] 5% | [1]; at 50.0 µM 40.3% | [2]; [7] 15% | [2]; [8] 34% | [2]; at 50.0 µM 24.1% | [3]; [7] 9% | [3]; [8] -4% | [3]; at 50.0 µM 34.1% | [4]; [7] -14% | [4]; [8] -7% | [4]; at 50.0 µM 27.4% | [5]; [7] 2% | [5]; [8] 4% | [5]; at 50.0 µM 10.8% | [6]; [7] -12% | [6]; [8] -6% | [6]; at 50.0 µM 53.9%

CC(/C=C/c1ccco1)=N\NC(=S)NCC(C)C
active: [1]; [8] 80% | [3]; [8] 86% | [3]; at 50.0 µM 81.2% | [5]; [8] 87% | [5]; at 50.0 µM 83.5% | [6]; [8] 88% | [6]; at 50.0 µM 75.5%
inactive: [1]; [7] 13% | [1]; at 50.0 µM 63.5% | [2]; [7] -20% | [2]; [8] 53% | [2]; at 50.0 µM 61.9% | [3]; [7] 38% | [4]; [7] 16% | [4]; [8] 61% | [4]; at 50.0 µM 64.4% | [5]; [7] 30% | [6]; [7] 25%

CNC(=O)CCC(NC(=O)OC(C)(C)C)C(=O)NC(Cc1ccc([N+](=O)[O-])cc1)C(=O)NCC(=O)NC (stereo not drawn) (Boc-Glu(NHMe)-[Phe(4-NO2)]-Gly-NHMe; configuration not given here)
inactive: [1]; [7] 9% | [1]; [8] -1% | [1]; at 50.0 µM -5.5% | [2]; [7] -3% | [2]; [8] 2% | [2]; at 50.0 µM -1.65% | [3]; [7] -7% | [3]; [8] 3% | [3]; at 50.0 µM 8.8% | [4]; [7] -4% | [4]; [8] 4% | [4]; at 50.0 µM 37.6% | [5]; [7] -15% | [5]; [8] -1% | [5]; at 50.0 µM -1.9% | [6]; [7] -9% | [6]; [8] 6% | [6]; at 50.0 µM -8.8%

Cc1csc2[n+]1C(=O)/C(=C\c1ccc([N+](=O)[O-])cc1)S2
active: [1]; [8] 74% | [2]; [8] 71% | [3]; [8] 80% | [5]; [8] 76% | [6]; [8] 82% | [6]; at 50.0 µM 78.3%
inactive: [1]; [7] 30% | [1]; at 50.0 µM 69.6% | [2]; [7] 21% | [2]; at 50.0 µM 56.2% | [3]; [7] 32% | [3]; at 50.0 µM 50.3% | [4]; [7] 7% | [4]; [8] 67% | [4]; at 50.0 µM 57.5% | [5]; [7] 26% | [5]; at 50.0 µM 46.9% | [6]; [7] 24%

CC1=Nc2ccccc2/C1=C\c1c(C)[nH]c2ccccc12
inactive: [1]; [7] 33% | [2]; [7] 39% | [3]; [7] 38% | [4]; [7] 10% | [5]; [7] 53% | [6]; [7] 58% | [6]; at 50.0 µM -32.6%
active: [1]; [8] 96% | [1]; at 50.0 µM 83% | [2]; [8] 98% | [2]; at 50.0 µM 86.8% | [3]; [8] 97% | [3]; at 50.0 µM 85.2% | [4]; [8] 96% | [4]; at 50.0 µM 74.3% | [5]; [8] 97% | [5]; at 50.0 µM 87.8% | [6]; [8] 94%

O=C1/C(=C\c2ccccc2)CN(C(=O)CCN2CCCCC2)C/C1=C/c1ccccc1
inactive: [1]; [7] 16% | [2]; [7] 22% | [2]; [8] 57% | [6]; [7] 28%
active: [1]; [8] 71% | [1]; at 50.0 µM 89.8% | [2]; at 50.0 µM 92.8% | [3]; [7] 98% | [3]; [8] 99% | [3]; at 50.0 µM 90.3% | [4]; [7] 83% | [4]; [8] 99% | [4]; at 50.0 µM 90.3% | [5]; [7] 99% | [5]; [8] 99% | [5]; at 50.0 µM 90.8% | [6]; [8] 74% | [6]; at 50.0 µM 88.8%
